Shown are actives, neighbours in structure and some others; about 3.8% of the full set was active somewhere.
Jurkat NFkB inh: inhibitors of induced NF-kB luciferase reporter, primary screen, TCR NF-kB activation inhibitor project, cell-based, luminescence, uHTS; Jurkat, PMA/ionomycin-induced NF-kB luciferase reporter; inhibition, % at 4 µM; 330,000 tested, 0.53% active; AID 435003, 2010; in the data active = inhibition above about 50%
697 NFkB inh: inhibitors of PMA/ionomycin-induced NF-kB reporter, 697 cells, primary screen, B-cell NF-kB inhibitor project, cell-based, luminescence, uHTS. 697 B-cell NF-kB luciferase reporter, 16 h. inhibition, % at 4 µM. 330,000 tested, 0.33% active; in the data active = inhibition above about 35%
Gli-Sufu antag: Gli-Sufu pathway antagonists, primary screen, luciferase luminescence, Sufu-KO-LIGHT cells, uHTS; AID 588413, 2011; 340,000 tested, 0.74% active; Sufu-KO-LIGHT fibroblasts, Gli luciferase reporter luminescence; inhibition, % at 5 µM;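 active = inhibition above about 55%, limit read from the data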
Shn3 inh set2: reduction of Shn3 3'UTR firefly luciferase signal, primary screen, Schnurri-3 inhibitor project, cell-based, Clone20 osteoblasts, set 2; Clone20 osteoblast Shn3 3'UTR firefly luciferase, 24 h; AID 588674, 2011; 360,000 tested, 0.52% active; inhibition, % at 12.5 µM;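 active = mean inhibition of at least 75% with every replicate also reaching 75%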
Mdm2-MdmX inh: inhibitors of human Mdm2-MdmX association, primary screen, cell-based, luminescence, split luciferase, SaOS-2, uHTS; SaOS-2 split-luciferase Mdm2/MdmX complementation; AID 485346, 2010; Protein Mdm4 (Homo sapiens) + E3 ubiquitin-protein ligase Mdm2 (Homo sapiens), …; 330,000 tested, 3% active; inhibition, % at 8 µM;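 active = inhibition of at least 50% at 8 µM in the primary screen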
Target sequence (O15151 whole entry, looked up): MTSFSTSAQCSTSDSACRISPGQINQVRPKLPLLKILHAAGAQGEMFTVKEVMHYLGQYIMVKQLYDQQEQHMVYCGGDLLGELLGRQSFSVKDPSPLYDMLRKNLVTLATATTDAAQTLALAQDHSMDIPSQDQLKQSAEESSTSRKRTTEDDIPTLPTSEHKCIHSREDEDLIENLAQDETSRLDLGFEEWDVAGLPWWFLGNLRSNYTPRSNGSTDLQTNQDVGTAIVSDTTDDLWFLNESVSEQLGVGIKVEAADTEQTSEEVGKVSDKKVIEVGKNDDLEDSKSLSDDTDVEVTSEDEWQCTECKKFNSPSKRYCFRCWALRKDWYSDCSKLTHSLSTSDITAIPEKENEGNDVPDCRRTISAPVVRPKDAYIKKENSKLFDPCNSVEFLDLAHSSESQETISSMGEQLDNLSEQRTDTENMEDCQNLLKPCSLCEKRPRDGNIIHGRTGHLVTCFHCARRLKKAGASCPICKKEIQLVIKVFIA
Target sequence (Q00987 whole entry, looked up): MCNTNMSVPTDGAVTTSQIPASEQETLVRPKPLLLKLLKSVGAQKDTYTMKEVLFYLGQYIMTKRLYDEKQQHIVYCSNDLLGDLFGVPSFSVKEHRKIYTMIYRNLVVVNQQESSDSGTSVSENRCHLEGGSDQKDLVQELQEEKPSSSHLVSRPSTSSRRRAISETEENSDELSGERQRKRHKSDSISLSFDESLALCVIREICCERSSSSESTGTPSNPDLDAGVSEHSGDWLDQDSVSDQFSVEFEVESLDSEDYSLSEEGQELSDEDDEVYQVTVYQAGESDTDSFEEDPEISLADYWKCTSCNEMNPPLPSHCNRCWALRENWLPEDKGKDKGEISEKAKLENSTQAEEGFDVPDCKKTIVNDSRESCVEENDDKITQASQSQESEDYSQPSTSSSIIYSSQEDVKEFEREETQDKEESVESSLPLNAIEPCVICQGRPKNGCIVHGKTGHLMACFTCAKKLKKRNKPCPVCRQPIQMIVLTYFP
Mdm2-MdmX conf: Mdm2-MdmX complex disruptors, retested hits, confirmation, luminescence, single concentration | inhibition, % at 8 µM | 10,000 tested, 55% active | Mdm2-MdmX binding, luminescent assay | shares compounds with Mdm2-MdmX inh; in the data active = inhibition above about 40%
Full FLuc ctr: full-length luciferase signal inhibition, confirmation, counter-screen for Mdm2/MdmX interaction inhibitor project, cell-based, single concentration, SaOS-2; shares compounds with Mdm2-MdmX inh; SaOS-2 full-length luciferase counterscreen, luminescence; inhibition, % at 8 µM; 6,200 tested, 77% active; AID 504607, 2011;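 active = mean inhibition at 8 µM reaching about 37%, which flags the compound as non-specific, limit read from the data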;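 also: p53-null SaOS-2 cells with luciferase driven by a doxycycline-inducible promoter; compound on cells about two nights before reading with doxycycline added after day one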
Large screens that a line does not name were inactive (follow-up assays come after a bar, where shown).

CC[C@]12c3[nH]c4ccc(Cl)cc4c3CCN1C(=O)[C@@H](CC(=O)NC/C=C(\C)CCC=C(C)C)C[C@@H]2C(=O)N1CCN(C(=O)C2CC2)CC1	Mdm2-MdmX inh 70 (no result: Jurkat NFkB inh) | Mdm2-MdmX conf inactive | Full FLuc ctr 71
CCOC(=O)C1CN(S(=O)(=O)c2cc(OC)ccc2OC)C1	none
CN1C(=O)OC(C)(C)C1=O	none (no result: Gli-Sufu antag)
O=C(N[C@@H]1CCC(=O)N(CC[C@H](Oc2ccccc2)c2ccccc2)CC1)OCc1ccccc1	none
COc1ccc(OC)c(/C=C/C(=O)N2CCN(S(=O)(=O)c3ccc(C)cc3C)CC2)c1	none
Cc1ccc(C)c(N2CCN(CCCNC(=O)Cn3cccc3C(=O)c3ccccc3)CC2)c1	Mdm2-MdmX inh 59 | Mdm2-MdmX conf inactive
COCCn1c(C)cc(C(=O)CSc2nc3ccccc3s2)c1C	Mdm2-MdmX inh 66 | Mdm2-MdmX conf 70 | Full FLuc ctr 146
Nc1nc(Nc2ccccc2)sc1C(=O)c1ccccc1	Mdm2-MdmX inh 62 | Mdm2-MdmX conf inactive
COc1ccc(C2c3c(ncn(CCN4CCOCC4)c3=N)Oc3ccc4ccccc4c32)cc1 (centres undefined)	Mdm2-MdmX inh 71 | Mdm2-MdmX conf 55 | Full FLuc ctr 65
O=C(Oc1c(CN2CCOCC2)cc(Cl)c2cccnc12)c1ccc(F)cc1	Mdm2-MdmX inh 52.0 | Mdm2-MdmX conf 48.8 | Full FLuc ctr 42.2
C=C(C)Cn1c(SCC(=O)N/N=C/c2c(O)ccc3ccccc23)nc2ccccc2c1=O	Mdm2-MdmX inh 83 | Mdm2-MdmX conf 56 | Full FLuc ctr inactive
O=c1oc2cc(Oc3c([N+](=O)[O-])cc(C(F)(F)F)cc3[N+](=O)[O-])ccc2c2c1CCCC2	Mdm2-MdmX inh 67 | Mdm2-MdmX conf inactive
COc1ccc2nc3oc(C(=O)N4CCN(c5ccccc5F)CC4)cc3cc2c1	none
CCOC(=O)c1cc2c(ccn2C)n1CC(=O)N(Cc1ccccc1)c1ccc(F)cc1	none
COc1ccccc1CNC(=S)Nc1ccc2nc(N3CCN(C)CC3)cc(C)c2c1	Mdm2-MdmX inh 54 | Mdm2-MdmX conf 50 | Full FLuc ctr 61
Cc1ccc(NC(=O)CSC2=C(C#N)C(c3ccco3)C3=C(CC(C)(C)CC3=O)N2)cc1 (centres undefined)	Mdm2-MdmX inh 51 | Mdm2-MdmX conf inactive
O=C(NCCc1ccccc1)C1CCC(Cn2c(=O)c3ccccc3n(Cc3cccc(Cl)c3)c2=O)CC1 (centres undefined)	Mdm2-MdmX inh 54 | Mdm2-MdmX conf inactive
CC(C)(C)OC(=O)NCCCCCNC(=O)c1[nH]cnc1C(=O)N[C@@H](Cc1ccccc1)C(=O)OC(C)(C)C	none
CCOC(=O)C1=C(N)n2c(s/c(=C\c3ccco3)c2=O)=C(C(=O)OCC)C1c1ccco1 (centres undefined)	none (no result: Jurkat NFkB inh, 697 NFkB inh, Mdm2-MdmX inh)
CCCc1cc(=O)[nH]c(SC(C)C(=O)N2c3ccccc3CC2C)n1 (centres undefined)	none
O=C(N/N=C/c1ccc(O)cc1)c1ccc(COc2cc(Cl)ccc2Cl)o1	Mdm2-MdmX inh 60.8 (no result: Shn3 inh set2) | Mdm2-MdmX conf inactive
CCOC(=O)N1CCN(S(=O)(=O)c2ccc(C(=O)Nc3sc4c(c3C(N)=O)CCN(CC)C4)cc2)CC1	Mdm2-MdmX inh 79 | Mdm2-MdmX conf inactive
COc1ccc(Cl)cc1C(=O)O/N=C(\N)c1ccccn1	none
Cc1nn(C)c2ncc(C(=O)c3ccccc3O)cc12	none
O=C(CC(O)c1ccccc1)Nc1ccccn1 (centres undefined)	none (no result: Jurkat NFkB inh, 697 NFkB inh, Mdm2-MdmX inh)
Cc1cc(/C=C2\SC(=S)N(C)C2=O)c(C)n1-c1ccc(O)cc1	Mdm2-MdmX inh 85 | Mdm2-MdmX conf 81 | Full FLuc ctr 50
Cn1c(SCC(=O)Nc2ccc(F)cc2)nc2c([nH]c3ccccc32)c1=O	Mdm2-MdmX inh 91 | Mdm2-MdmX conf 46 | Full FLuc ctr 90
Cc1ccc(C(=O)O/N=C(\N)c2ccccn2)cc1	Mdm2-MdmX inh 91 | Mdm2-MdmX conf 89 | Full FLuc ctr inactive
FC(F)(F)c1ccc(-c2cccc3c2C2CC3CCN2C(=S)NCCc2ccccc2)cc1 (centres undefined)	none (no result: Jurkat NFkB inh, 697 NFkB inh, Gli-Sufu antag, Mdm2-MdmX inh)
O=C(NC(c1ccc2c(c1)OCO2)c1ccccn1)C1CCN(CCOc2ccccc2)CC1 (centres undefined)	none (no result: Jurkat NFkB inh, 697 NFkB inh, Gli-Sufu antag, Mdm2-MdmX inh)
CC(Oc1cccc(Cl)c1)C(=O)Nc1nc(-c2ccccn2)cs1 (centres undefined)	Mdm2-MdmX inh 68 | Mdm2-MdmX conf 77 | Full FLuc ctr 44
COc1ccc2nc(NC(=O)c3cccc(-c4cc5ccccc5oc4=O)c3)sc2c1	Mdm2-MdmX inh 78.1 | Mdm2-MdmX conf 63.7 | Full FLuc ctr 120.4
Cc1cc(C)n(CCCN2CCC(C(=O)Nc3cccc(-c4cccc(F)c4)c3)CC2)n1	Mdm2-MdmX inh 58.0 | Mdm2-MdmX conf 55.6 | Full FLuc ctr 74.2
COc1ccc(-n2nc(C(=O)Nc3nc4ccc(OC)cc4s3)c3ccccc3c2=O)c(OC)c1	Mdm2-MdmX inh 77.4 (no result: Gli-Sufu antag, Shn3 inh set2) | Mdm2-MdmX conf inactive
CC(=O)c1cn(CC(=O)Nc2cccc(C)c2C)c2ccccc12	none
CCOC(=O)c1c(NC(=O)COc2ccccc2)sc2c1CC(C)(C)NC2(C)C	Mdm2-MdmX inh 77.0 | Mdm2-MdmX conf 41.4 | Full FLuc ctr 54.4
Cn1c(N2CCN(C(c3ccccc3)c3ccccc3)CC2)nc2c1c(=O)[nH]c(=O)n2C	Mdm2-MdmX inh 60 | Mdm2-MdmX conf 58 | Full FLuc ctr 87
Oc1ccc(Nc2nc(-c3ccccc3O)nc3ccccc23)cc1	Mdm2-MdmX inh 54 | Mdm2-MdmX conf inactive
O=C(O)C(Cc1c[nH]c2ccccc12)N1CCS(=O)(=O)CC1 (centres undefined)	none
N/C(=N\OC(=O)c1ccc(F)cc1)c1nonc1N	none
Cc1nn(Cc2ccc(F)cc2)c2sc(C(=O)Nc3ccccc3N3CCOCC3)cc12	none
Cc1c(C(=O)N2CCN(Cc3ccc4c(c3)OCO4)CC2)sc2ncnc(N3CCN(c4ccccc4)CC3)c12	Mdm2-MdmX inh 73 | Mdm2-MdmX conf inactive
CC(C(=O)NCCc1ccc(Cl)cc1)n1c(=O)c2cccn2c2cccnc21 (centres undefined)	none
Cc1ccccc1OCc1occc1C(=O)Nc1cccc(-n2cnnn2)c1	Mdm2-MdmX inh 59 | Mdm2-MdmX conf 47 | Full FLuc ctr 47
CCOC(=O)Cc1cn(C(=O)OC(C)(C)C)c2ccccc12	none
O=C(COc1ccc(Cl)cc1Cl)N/N=C1\CCCc2ccccc21	none
Cc1ccc(S(=O)(=O)CCC(=O)Nc2nnc(-c3ccc(F)cc3)o2)cc1	none
CCOC(=O)c1nc(NNC(=O)c2ccc([N+](=O)[O-])cc2)sc1C	Mdm2-MdmX inh 58 | Mdm2-MdmX conf 46 | Full FLuc ctr inactive
CCOC(=O)/C=C(\C)Sc1cc(O)c2ccccc2c1O	none (no result: Jurkat NFkB inh, 697 NFkB inh, Mdm2-MdmX inh)
O=C(Nc1ccc(S(=O)(=O)N2CCCCCC2)cc1)c1[nH]ncc1[N+](=O)[O-]	Mdm2-MdmX inh 52 (no result: Gli-Sufu antag) | Mdm2-MdmX conf inactive
CC1(C(=O)NS(=O)(=O)c2ccccc2)CCN1C(=O)CCc1ccccc1 (centres undefined)	none (no result: Jurkat NFkB inh, 697 NFkB inh, Gli-Sufu antag, Mdm2-MdmX inh)
